Assay [1] can be described thus: hit retest on RPL19A-GFP reporter strain – cell-based, S. cerevisiae, flow cytometry, cherry picks, mother/daughter gates, confirmation (AID 2270;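 active means GFP response below 50% of the DMSO control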). The following applies: 3 h, at 10 µM, stronger effect = lower value, 100 = same GFP as DMSO wells. For orientation: In flow cytometry, cells or beads pass a laser one at a time.
A short description of assay [2]: yeast TOR pathway reporter LAP4-GFP change – cell-based, cherry picks, flow cytometry, mother/daughter gates, confirmation (AID 2271;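 active means GFP response above 150% of the DMSO control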;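 further: ratio of sample to DMSO plate mean so 100% equals DMSO level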). The following applies: S. cerevisiae LAP4-GFP strain, 3 h, at 10 µM, stronger effect = higher value, 100 means same as DMSO control.
Assay [3] in a line: TOR pathway reporter MEP2-GFP, retest of hits – S. cerevisiae, flow cytometry GFP, cherry picks, confirmation (AID 2272;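 active means GFP response above 150% of the DMSO control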;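 further: ratio of well signal to plate DMSO mean so 100% equals DMSO level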). The following applies: S. cerevisiae MEP2-GFP strain, 3 h, at 10 µM, stronger effect = higher value.
Assay [4] in a line: yeast AGP1-GFP fluorescence change, single-dose – cell-based, flow cytometry, S. cerevisiae, cherry picks, confirmation (AID 2273).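 Further: median GFP channel fluorescence over the whole cell population gate.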 The following applies: S. cerevisiae AGP1-GFP strain, 3 h, at 10 µM.
Assay [5] can be described thus: TOR pathway CIT2 reporter hit retest – S. cerevisiae, GFP fusion, cherry picks, mother/daughter gates, confirmation (AID 2274). To be noted: S. cerevisiae CIT2-GFP strain, flow cytometry, 3 h, at 10 µM, stronger effect = higher value.
Where [6] appears, read: measured here: daughter cell gate.
Setting [7] is: measured here: mother cell gate.
Where [8] appears, read: measured here: daughter cell gate response.
Where [9] appears, read: measured here: mother cell gate response.

The source made the active and inactive calls.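 How the source made its calls, unless noted: active means GFP response above 150% of the DMSO level; inconclusive means fewer than 70 events counted for a yeast strain; inactive means the rest.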

Regarding `Cc1cc(NCCCn2ccnc2)n2ncc(-c3ccccc3)c2n1`, the GFP response vs DMSO in assay [1] was 96.6% (inactive); in assay [1] (setting [6]), 99.1%; in assay [1] (setting [7]), 96.7%; in assay [3] it was 99% (inactive). For the same compound, the GFP response relative to DMSO in assay [2] is 95.7% (inactive); in assay [2] (setting [8]), 94.2%; in assay [2] (setting [9]) it was 96.2%. The GFP response, % of DMSO was 104% (inactive) in assay [4], 100% (inactive) in assay [5], 101% in assay [5] (setting [6]) and 101% in assay [5] (setting [7]).
Consider `C/C(=N/NC(=O)c1ccc(C(C)(C)C)cc1)c1ccccn1`, for which the GFP response vs DMSO in assay [1] is 110% (inactive); in assay [1] (setting [6]) it was 107%; in assay [1] (setting [7]), 101%; in assay [3], 126% (inactive). In addition, the values for the GFP response relative to DMSO in assay [2], in assay [2] (setting [8]) and in assay [2] (setting [9]) were 231% (active), 197% and 209%, respectively. The GFP response, % of DMSO in assay [4] was 90% (inactive); in assay [5], 112% (inactive); in assay [5] (setting [6]) it was 115%; in assay [5] (setting [7]), 98.2%.
Consider `Cc1cc(C)nc(/N=c2/ssnc2Cl)c1`, for which the GFP response vs DMSO in assay [1] was 88.7% (inactive); in assay [1] (setting [6]) it was 87.3%; in assay [1] (setting [7]) it was 86.4%; in assay [3], 107% (inactive). The GFP response relative to DMSO in assay [2] is 142% (inactive); in assay [2] (setting [8]) it was 131%; in assay [2] (setting [9]), 143%. Moreover, the GFP response, % of DMSO in assay [4] is 111% (inactive); in assay [5], 124% (inactive); in assay [5] (setting [6]) it was 110%; in assay [5] (setting [7]), 116%.
Regarding `Cc1ccc(/C=N/NC(=O)c2ccccn2)s1`, the GFP response vs DMSO in assay [1] was 99.2% (inactive); in assay [1] (setting [6]) it was 97.1%; in assay [1] (setting [7]) it was 97%; in assay [3], 101% (inactive). Moreover, the GFP response relative to DMSO in assay [2] is 99.5% (inactive); in assay [2] (setting [8]), 95.9%; in assay [2] (setting [9]), 99.4%. The GFP response, % of DMSO in assay [4] is 95.1% (inactive); in assay [5] it was 94.4% (inactive); in assay [5] (setting [6]), 93.8%; in assay [5] (setting [7]), 94.4%.
In the case of `S=C(Sc1ccc(Cl)cc1)Sc1ccc(Cl)cc1`, the GFP response vs DMSO in assay [1] was 97.6% (inactive); in assay [1] (setting [6]), 93.2%; in assay [1] (setting [7]), 95.1%; in assay [3], 112% (inactive). Moreover, the GFP response relative to DMSO was 112% (inactive) in assay [2], 108% in assay [2] (setting [8]) and 115% in assay [2] (setting [9]). Also, the GFP response, % of DMSO in assay [4] is 110% (inactive); in assay [5], 112% (inactive); in assay [5] (setting [6]), 105%; in assay [5] (setting [7]) it was 107%.
`Cc1ccc(C(=O)Oc2oc(-c3ccccc3)nc2C=Nc2ccc(N(C)C)cc2)cc1`: the GFP response vs DMSO in assay [1] was 98.2% (inactive); in assay [1] (setting [6]) it was 99.4%; in assay [1] (setting [7]), 98.8%; in assay [3], 105% (inactive). The GFP response relative to DMSO in assay [2] was 94.9% (inactive); in assay [2] (setting [8]), 98.2%; in assay [2] (setting [9]), 93%. For the same compound, the GFP response, % of DMSO in assay [4] is 101% (inactive); in assay [5], 113% (inactive); in assay [5] (setting [6]) it was 114%; in assay [5] (setting [7]), 114%.
Turning to `COc1cc(OC)cc(-c2nc(-c3ccccc3OC)no2)c1`, the GFP response vs DMSO in assay [1] was 97.8% (inactive); in assay [1] (setting [6]), 99.3%; in assay [1] (setting [7]), 95.6%; in assay [3], 114% (inactive). Besides, the figures for the GFP response relative to DMSO in assay [2], in assay [2] (setting [8]) and in assay [2] (setting [9]) were 97.7% (inactive), 97.5% and 101%, respectively. The GFP response, % of DMSO in assay [4] is 108% (inactive); in assay [5], 107% (inactive); in assay [5] (setting [6]), 108%; in assay [5] (setting [7]), 107%.
Regarding `COC(=O)Cn1cc(/C=C/[N+](=O)[O-])c2ccccc21`, the GFP response vs DMSO in assay [1] was 101% (inactive); in assay [1] (setting [6]), 103%; in assay [1] (setting [7]), 100%; in assay [3], 101% (inactive). Besides, the GFP response relative to DMSO in assay [2] is 145% (inactive); in assay [2] (setting [8]) it was 146%; in assay [2] (setting [9]), 145%. Besides, the GFP response, % of DMSO in assay [4] was 103% (inactive); in assay [5] it was 106% (inactive); in assay [5] (setting [6]) it was 108%; in assay [5] (setting [7]), 103%.
`O=C(NNC1=NCCC1)c1cccc(Br)c1`: the GFP response vs DMSO was 98% (inactive) in assay [1], 98.5% in assay [1] (setting [6]), 97.9% in assay [1] (setting [7]) and 99.5% (inactive) in assay [3]. In addition, the GFP response relative to DMSO in assay [2] was 100% (inactive); in assay [2] (setting [8]), 97.9%; in assay [2] (setting [9]) it was 99.5%. The GFP response, % of DMSO in assay [4] is 97.5% (inactive); in assay [5], 96.4% (inactive); in assay [5] (setting [6]), 96.4%; in assay [5] (setting [7]), 94.5%.
Regarding `O=C(Oc1oc(-c2ccco2)nc1C=Nc1ccccc1)c1ccco1`, the GFP response vs DMSO in assay [1] was 104% (inactive); in assay [1] (setting [6]) it was 106%; in assay [1] (setting [7]), 102%; in assay [3], 107% (inactive). Besides, the values for the GFP response relative to DMSO in assay [2], in assay [2] (setting [8]) and in assay [2] (setting [9]) were 160% (active), 147% and 175%, respectively. The GFP response, % of DMSO in assay [4] was 91.2% (inactive); in assay [5] it was 104% (inactive); in assay [5] (setting [6]), 108%; in assay [5] (setting [7]), 101%.
In the case of `CCOC(=O)CS(=O)(=O)c1nc(-c2ccccc2)cc(C(F)(F)F)n1`, the GFP response vs DMSO in assay [1] is 101% (inactive); in assay [1] (setting [6]) it was 105%; in assay [1] (setting [7]), 96.2%; in assay [3], 130% (inactive). In addition, the GFP response relative to DMSO in assay [2] was 204% (active); in assay [2] (setting [8]), 192%; in assay [2] (setting [9]), 206%. Further, the GFP response, % of DMSO in assay [4] is 110% (inactive); in assay [5], 110% (inactive); in assay [5] (setting [6]), 110%; in assay [5] (setting [7]) it was 101%.
On to `O=C1c2ccsc2SCCN1Cc1ccc(F)cc1`, for which the GFP response vs DMSO is 97% (inactive) in assay [1], 94.4% in assay [1] (setting [6]), 100% in assay [1] (setting [7]) and 90.5% (inactive) in assay [3]. The results for the GFP response relative to DMSO in assay [2], in assay [2] (setting [8]) and in assay [2] (setting [9]) were 111% (inactive), 110% and 113%, respectively. Moreover, the GFP response, % of DMSO in assay [4] is 97.3% (inactive); in assay [5], 100% (inactive); in assay [5] (setting [6]) it was 103%; in assay [5] (setting [7]) it was 89.5%.
For the compound `Cc1ccc2nc(/C(C#N)=C/c3ccc(O)c(O)c3)[nH]c2c1`, the GFP response vs DMSO in assay [1] is 103% (inactive); in assay [1] (setting [6]), 102%; in assay [1] (setting [7]), 105%; in assay [3] it was 230% (active). Further, the GFP response relative to DMSO in assay [2] was 123% (inactive); in assay [2] (setting [8]), 110%; in assay [2] (setting [9]) it was 133%. For the same compound, the GFP response, % of DMSO was 102% (inactive) in assay [4], 128% (inactive) in assay [5], 114% in assay [5] (setting [6]) and 140% in assay [5] (setting [7]).

The values are drawn from PubChem BioAssay.
